PubChem BioAssay (NCI)
Several values for one entry are separate records, joined by “and”; a condition that tells them apart may be missing. Identical values can stand only once. The panel holds about 79,000 compounds, 15% with a hit somewhere; the sample as a whole holds those more often. The source holds several records for some structures; these can differ, active in one and inactive in another. Activity calls are given as the source filed them. No stated cut-off is given here; in the data, active means growth inhibition above about 70%; inactive means the rest. Where a SMILES comes first, the peptide text is derived from it.

Test: NCI Yeast Anticancer Drug Screen. Data for the mlh1 rad18 strain (AID 175)
Details: S. cerevisiae mlh1 rad18 strain growth inhibition; at 50.0 µM (retest, dose inferred, filed as 5.0); stronger effect = higher value
Procedure, shortened: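 Test agents were incubated with a yeast strain of defined genotype (DNA damage repair defect). Inhibition of growth was derived by comparison with vehicle-exposed cultures.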

Q: Which growth inhibition does the source give for Cc1cccc(Cc2ccccc2Cl)c1O here?
A: The growth inhibition was 81% (active).

Q: Which growth inhibition does the source give for OC1CN(Cc2ccccc2)C[C@@H]1O (stereo partly drawn) here?
A: The growth inhibition was 99% (active).

Q: With BrC(c1cccc2ccccc12)c1cccc2ccccc12 as the molecule, how does the growth inhibition read?
A: The growth inhibition was 95% (active).

Q: For COc1nc(NC2OC(CO)C(O)C(O)C2O)c(Cl)c(=O)n1C (stereo not drawn), which growth inhibition is on record?
A: The growth inhibition was -3% (inactive).

Q: Which growth inhibition does the source give for O=S(=O)(CC(Cl)c1ccccc1)c1nc2ccccc2s1 (stereo not drawn) here?
A: The growth inhibition was -13% (inactive).

Q: For CCCCCCCCCCCCOS(=O)(=O)O, which growth inhibition is on record?
A: Its growth inhibition is 29% (inactive).

Q: With O=C(NNc1ccnc2cc(Cl)ccc12)/C(=C/c1ccc2c(c1)OCO2)NC(=O)c1ccccc1 as the molecule, how does the growth inhibition read?
A: The growth inhibition was 71% (active).

Q: With O=C(CCN1CCN2c3ccccc3CCC2C1)c1ccc(F)cc1 (stereo not drawn) as the molecule, how does the growth inhibition read?
A: Its growth inhibition is 96% (active) and 99% (active).

Q: For CC1C[C@]2(C)C(=O)Nc3ccccc3[C@@H]2Nc2ccccc21 (stereo partly drawn), which growth inhibition is on record?
A: The growth inhibition was 43% (inactive).

Q: With Nc1nc(=S)c2ncn(C3OC(CO)C(O)C3O)c2[nH]1 (stereo not drawn) as the molecule, how does the growth inhibition read?
A: Its growth inhibition is 52% (inactive).

Q: With O=C(O)c1c2ccccc2nc2[nH]c(=O)[nH]c(=O)c12 as the molecule, how does the growth inhibition read?
A: The growth inhibition was -4% (inactive).

Q: With N#Cc1c(/N=C/c2ccccc2Cl)sc2c1CCC2 as the molecule, how does the growth inhibition read?
A: The growth inhibition was -20% (inactive).

Q: For CCC1=C(C)/C(=C/c2[nH]c(C)c(CC)c2C)N=C1C, which growth inhibition is on record?
A: The growth inhibition was 61% (inactive) and 48% (inactive).

Q: For O=C(O)c1ccccc1C(=O)O, which growth inhibition is on record?
A: Its growth inhibition is 7% (inactive).

Q: With Cc1cc(C)nc(NS(=O)(=O)c2ccc(Nc3c4ccccc4nc4c(C(=O)NCCCN(CCO)CCO)cccc34)cc2)n1 as the molecule, how does the growth inhibition read?
A: The growth inhibition was 1% (inactive).

Q: With CCCCCCCCCCCCCCCCCCOCC(COP(=O)([O-])OCC[N+](C)(C)C)OC (stereo not drawn) as the molecule, how does the growth inhibition read?
A: The growth inhibition was -88% (inactive).

Q: With S=c1nc[nH]c2[nH]ccc12 as the molecule, how does the growth inhibition read?
A: The growth inhibition was 0% (inactive).

Q: Which growth inhibition does the source give for C=C[C@]1(C)C=C2C(O)CC3C(C)(C)CCC[C@]3(CO)C2CC1 (stereo partly drawn) here?
A: The growth inhibition was 99% (active).

Q: For c1ccc(-c2cnc(-c3ccc(-c4ncc(-c5ccccc5)o4)cc3)o2)cc1, which growth inhibition is on record?
A: The growth inhibition was -10% (inactive).

Q: Which growth inhibition does the source give for Nc1ccc2c(ccc3ccc4ccccc4c32)c1 here?
A: The growth inhibition was 97% (active).

Q: Which growth inhibition does the source give for O/N=C(\CC(O)(C(F)(F)F)C(F)(F)F)c1cccc(Cl)c1 here?
A: Its growth inhibition is 97% (active).

Q: With CC(=O)OC1CCC2(C)C(CCC3C4CCC(OC(C)=O)C4(C)CCC32)O1 (stereo not drawn) as the molecule, how does the growth inhibition read?
A: Its growth inhibition is 93% (active).

Q: With Cc1[nH]c2ccccc2c1C1Cc2ccccc2N1 (stereo not drawn) as the molecule, how does the growth inhibition read?
A: Its growth inhibition is 37% (inactive) and 52% (inactive).

Q: Which growth inhibition does the source give for COc1ccc(C2c3cc4c(cc3OC(NNC(N)=O)C2C)OCO4)cc1 (stereo not drawn) here?
A: Its growth inhibition is 97% (active).

Q: Which growth inhibition does the source give for Oc1ccc(C(O)(c2ccccc2)c2ccccc2)cc1 here?
A: The growth inhibition was 60% (inactive) and 95% (active).

Q: For COc1ccc(CC(=O)c2ccc(O)cc2O)cc1, which growth inhibition is on record?
A: The growth inhibition was 97% (active).

Q: Which growth inhibition does the source give for COC(=O)C#CC(=O)OC here?
A: The growth inhibition was 98% (active).

Q: With O=C1OC2=C(c3ccccc3)CCCC2C1=O (stereo not drawn) as the molecule, how does the growth inhibition read?
A: The growth inhibition was 93% (active).

Q: Which growth inhibition does the source give for CC(C)C(NC(=O)C(N)CCC(=O)O)C(=O)O (stereo not drawn) (H-Glu-Val-OH; configuration not given here) here?
A: Its growth inhibition is 4% (inactive).

Q: With CC1(C)CC(=O)C2=C(C1)OC1=C(CC(C)(C)CC1=O)C2c1ccccc1Cl (stereo not drawn) as the molecule, how does the growth inhibition read?
A: Its growth inhibition is 17% (inactive).

Q: For O=C(CC(=O)CC(O)(c1ccccc1)c1ccccc1)CC(=O)c1ccccc1, which growth inhibition is on record?
A: The growth inhibition was 97% (active).

Q: Which growth inhibition does the source give for O=Nc1ccc(C=C2C(=O)C=CC2=O)cc1 here?
A: Its growth inhibition is 98% (active).

Q: Which growth inhibition does the source give for C[N+]1(Cc2ccc(Cl)c(Cl)c2)CCCC1C1CCCN(Cc2ccc(Cl)c(Cl)c2)C1 (stereo not drawn) here?
A: The growth inhibition was 76% (active).

Q: Which growth inhibition does the source give for C[C@H]1CC[C@H]([C@@H](C)[C@H]2[C@@H](O)C[C@H]3[C@@H]4CC[C@H]5C[C@@H](O)CC[C@]5(C)[C@H]4CC[C@]23C)NC1 here?
A: The growth inhibition was 97% (active) and 98% (active).

Q: For CCOP(=O)(OCC)C(C)(CC)NC(=O)C(C(F)(F)F)C(F)(F)F (stereo not drawn), which growth inhibition is on record?
A: Its growth inhibition is 18% (inactive).

Q: With [N-]=[N+]=NC(=O)Nc1cccc(C(F)(F)F)c1 as the molecule, how does the growth inhibition read?
A: The growth inhibition was 98% (active).

Q: With NC(C/[N+]([O-])=N/O)C(=O)O (stereo not drawn) as the molecule, how does the growth inhibition read?
A: Its growth inhibition is 38% (inactive).

Q: For NC(=O)N/N=C/c1ccc([N+](=O)[O-])o1, which growth inhibition is on record?
A: The growth inhibition was 50% (inactive).
